HCMV inh – human cytomegalovirus inhibition; HFF cells, HCMV-luciferase reporter, 72 h; hits give low values; 410,000 compounds, 4.5% hits; activity change, negative = inhibition, % at 57.5 µM; AID 1259415; in the data active means activity change below about -60%; inconclusive means no clear call, values can overlap the other calls; inactive means above about -39%
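Compounds were evaluated in HFFs infected with an HCMV luciferase reporter virus (MOI 1 PFU/cell). Luciferase in lysates collected 72 h post infection served as the replication measure.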
MARV entry inh – inhibitors of Marburg virus binding or cell entry | Potency, µM (titrated, usually from 37.8 µM), for inactives: top-dose activity change, negative = inhibition, actives largely listed as inhibitors | AID 540276 | 300,000 compounds, 1.8% hits | Marburg virus pseudotyped entry inhibition, cell reporter; calls by dose curve; tested in HEK293 cells; further: potency means the concentration at half of the fitted maximal effect
HCV inhibitor – inhibitors of hepatitis C virus infection; Huh7.5.1 HCVcc-Cre infection, luciferase reporter, 44 h; Potency, µM (series often up to 41.8 µM), for inactives: at the top dose activity change, negative = inhibition, hits mostly inhibitors; 340,000 compounds, 3.4% hits; active means well fitted inhibition curve with a large enough effect; inconclusive means small, poorly fitted or top-dose-only effect, or another doubt; inactive means no such curve, though single readings can be large or run the other way; further: potency means the concentration at half of the fitted maximal effect
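Antiviral activity was scored by luciferase reporter output from cells infected with HCVcc-Cre (~0.5 moi) in presence of compound, 44 h infection period, cells seeded 1,000/well 4 h prior.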
FMDV antiviral – antivirals against foot and mouth disease virus | FMDV antiviral cell-based qHTS | Potency, µM (top dose mostly 57.9 µM), for inactives: at the top dose activity change, negative = inhibition, most hits filed as inhibitors | 410,000 compounds, 1.2% hits | AID 1159524; calls by dose curve; tested in HEK293T cells; further: read-out not given here; potency means the concentration at half of the fitted maximal effect; nearly all actives have a fitted effect of over 45% in size
Lassa entry inh – inhibitors of Lassa virus binding or cell entry; Lassa virus pseudotype entry inhibition, cell reporter; Potency, µM (doses to about 37.9 µM), for the others: at the highest dose activity change, negative = inhibition, usual class: inhibitors; 300,000 compounds, 1.2% hits; calls by dose curve; tested in HEK293 cells; further: potency means the concentration at half of the fitted maximal effect; nearly all actives have a fitted effect of over 50% in size
Active calls of the source: *; ? = inconclusive; . = no result shown; [ ] = dose if it differs, or a comment. An excerpt weighted towards active compounds, which were near 7.9% of everything screened. On the % scale 0 is the no-effect control and ±100 the full control effect.

SMILES	HCMV inh	MARV entry inh	HCV inhibitor	FMDV antiviral	Lassa entry inh
COc1cccc(C(=O)Nc2ncc3c(n2)CC(c2ccc(OC)cc2OC)CC3=O)c1 (stereo not drawn)	-40	?	?	-21%	-3%
COc1cccc(CC(=O)Nc2ccc(N3CCOCC3)c(S(=O)(=O)Nc3ccccc3OC)c2)c1	0	?	28%	-5%	7%
Cc1ncc(CO)c(/C=N/NC(=S)Nc2ccc(Cl)c(Cl)c2)c1O	7	.	14µM*	-10%	.
CS(=O)(=O)N(CC(O)Cn1c2ccccc2c2ccccc21)c1ccccc1 (stereo not drawn)	9	?	1%	?	-13%
O=C(O)c1cc2c(ccc3ccccc32)oc1=O	-24	-4%	.	.	.
COc1ccc2c3n([n+]([O-])c2c1)C(C)CN=C3c1ccc(C)cc1 (stereo not drawn)	20	.	.	.	.
COC(=O)[C@H]1[C@@H](C)N(CCc2cc(OC)c(OC)c(OC)c2)C(=O)N[C@H]1c1ccccc1	-23	-24%[14.2 µM]	22µM*	-14%	.
CC1CCN(S(=O)(=O)c2ccc(C(=O)Nc3nnc(C4CC4)o3)cc2)CC1	56	?	?	-5%	?
N/C(=N\N=C\c1ccc(O)c(O)c1)c1nonc1N	33	.	-13%	19%	.
COc1ccccc1NC(=O)Cn1c(C)nc2c(sc(=S)n2Cc2ccco2)c1=O	14	.	13µM*	-27%	.
CN1CCN(S(=O)(=O)c2cccc(C(=O)Nc3nc(-c4ccccc4)cs3)c2)CC1	248	?	?	-17%	-20%
O=C(O)c1ccc(NCc2ccncc2)cc1	-19	8%	-9%	-14%	26%
COc1ccc(Nc2cc(C(=O)NCCCN3CCOCC3)c3ccccc3n2)cc1OC	57	1%	-18%	0%	?
CCn1cc(CN2CCCC(C(=O)Nc3cccc(-c4cc5ccccc5[nH]4)c3)C2)c(C)n1 (stereo not drawn)	5	?	?	-14%	?
O=C(CSc1nnc(-c2cccc(F)c2)o1)N1CCCC1	-35	?	12%	52%	?
COC(=O)C1(C(F)(F)F)N=C(C(F)(F)F)Nc2ccc(Cl)cc21 (stereo not drawn)	-102*	10%	23%	-16%	5%
C=C(C)CCCN1C=C(C(=O)OCC)C(c2ccccc2)NC1=O (stereo not drawn)	.	-14%[14.2 µM]	.	.	?
N#Cc1ccc(C23OCCN2CCn2nc4ccccc4c23)cc1 (stereo not drawn)	18	.	4µM*	-7%	.
O=C(Nc1cccc(S(=O)(=O)N2CCCC2)c1)c1cc(-c2ccccn2)nc2ccccc12	4	7.9µM*	?	-27%	?
COc1ccc(-c2cc(C(=O)Nc3cc(C)nn3-c3ccccc3)no2)cc1OC	1	24%[46.1 µM]	?	-23%	-6%[46.1 µM]
c1ccc(-c2nc3ccccn3c2NCc2ccc3c(c2)OCO3)cc1	26	28%	-20%	-17%	0%
CCN(CC)S(=O)(=O)c1ccc(OC)c(NC(=O)OCc2ccccc2)c1	-12	-11%[46.1 µM]	-25%	-5%	?
COc1cc(-c2ccc(C(F)(F)F)cn2)cc2c1OCCN(S(=O)(=O)C[C@]13CC[C@H](CC1=O)C3(C)C)C2	.	.	.	6%	.
Cc1cccc(COCC(Cc2ccccc2)N2CCN(C(=O)c3cc(Cl)cc(Cl)c3)CCC2=O)c1 (stereo not drawn)	.	?	-2%[8.37 µM]	?	?
COc1cc(/C=C/[N+](=O)[O-])ccc1OC(=O)c1cc2ccccc2oc1=O	-72*	21%[46.1 µM]	7%	-13%	11%[46.1 µM]
SMILES	HCMV inh	MARV entry inh	HCV inhibitor	FMDV antiviral	Lassa entry inh
O=C(Nc1ccc(F)cc1)C(c1cc2ccccc2o1)N1CCN(CC(=O)N2CCCC2)CC1 (stereo not drawn)	52	.	.	-2%	.
Cc1ccc(CNC(=O)COc2ccc(S(=O)(=O)N3CCOCC3)cc2)cc1	-17	0%[46.1 µM]	-6%	-14%	19%
Cc1ccc(Cl)cc1NS(=O)(=O)c1ccc(N2CCCCS2(=O)=O)cc1	0	.	.	11µM*	7%[46.1 µM]
CN(C)c1nc(CN2CCCCC2c2cccnc2)nc2ccccc12 (stereo not drawn)	.	.	.	-14%	.
COc1ccc(C2CN=NC2C(=O)c2ccccc2)cc1 (stereo not drawn)	-64*	.	-26%	39%	.
COc1cnc(-c2ccccn2)nc1Sc1c(Cl)cccc1Cl	-73*	?	?	-18%	?
OC(c1ccc(F)c(F)c1)c1nc(-c2ccc3ccccc3c2)cs1 (stereo not drawn)	14	.	.	33%	.
O=C(CN1CCOCC1)N1CCN(c2nnc(-c3ccccc3)c3ccccc23)CC1	51	-1%	-6%	-10%	6%
COc1ccc(C(=O)N2CCN(c3nc4ccccc4o3)CC2)cc1OC	?	.	11µM*	?	.
Clc1ccsc1-c1csc(-c2cccnc2)n1	177	?	14µM*	-9%	-8%
Cc1cccc(-c2nnc(C3CCN(S(=O)(=O)c4cccc(Cl)c4)CC3)o2)c1	-94*	?	.	2%	-12%[46.1 µM]
CC(C)Oc1ccc(CNC(=O)CCCn2c(=O)c3cccn3c3cccnc32)cc1	-68*	.	.	-1%	9%[46.1 µM]
O=c1cnc2cnc(N3CCOCC3)nc2n1C1CC1	.	.	.	-26%	.
COc1ccc(C(O)c2nc(-c3cnc4ccccc4c3)cs2)cc1 (stereo not drawn)	47	.	.	28%	.
Cc1ccc(C)c(NC(=O)C2(C)CC3c4ccccc4C2c2ccccc23)c1 (stereo not drawn)	-105*	-18%	7%	-1%	?
O=P1(Oc2ccccc2)OCCCS1 (stereo not drawn)	22	.	9%	35µM*	.
COc1ccc(C(=O)NC(=S)NNC(=O)c2cnccn2)cc1	-85*	?	?	8%	-40%
Cc1ccc(-c2[nH]ncc2/C=N/n2c(COc3ccccc3C)nc3ccccc3c2=O)cc1	-89*	11µM*	?	-17%	?
O=C(c1ccncc1)N1CCC2(CCC(CNC(=O)C3(N4CCOCC4)CCCCC3)O2)CC1 (stereo not drawn)	.	.	.	-4%	.
O=[N+]([O-])c1ccc2nc(/C=C/c3ccc(Cl)cc3)[nH]c2c1	-86*	?	?	.	?
Cc1ccc(NC(=O)C(Cc2ccccc2)NS(=O)(=O)c2ccc3c(c2)oc(=O)n3C)cc1F (stereo not drawn)	6	-5%[46.1 µM]	.	6%	-2%[46.1 µM]
COc1ccc(OCc2nc3ccccc3n2C(C)c2ccccc2)cc1 (stereo not drawn)	-19	17%[46.1 µM]	.	-20%	18%[46.1 µM]
O=C(CCc1nc2ccccc2c(=O)[nH]1)N1CCN(C/C=C/c2ccccc2)CC1	13	-19%	?	20µM*	0%
COc1cc2nc(N(C)C)c(CNC3CCOC(C)(C)C3)cc2c(OC)c1OC (stereo not drawn)	.	.	.	-12%	.
C=CCN(CC=C)c1cnn(-c2nc3ccccc3[nH]2)c(=O)c1Cl	53	?	-1%	-5%	-18%
